Results published in PubChem BioAssay (Tox21).
Inconclusive results are not listed. Calls of active or inactive are those of the source. Calls come from the whole dose curve; as a rule, active = well fitted activation curve with a large enough effect in the repeat runs; inconclusive = weak or mixed curves; inactive = flat fitted curve, though single readings scatter.

Target: Nuclear receptor subfamily 1 group I member 2 (Homo sapiens) (UniProt O75469)
Test: Human pregnane X receptor (PXR) activation by small molecules, qHTS assay (AID 1346985); note: nearly all actives have a fitted effect of over 40% in size
Conditions: DPX-2 HepG2 CYP3A4-luciferase, 24 h; series mostly up to 38.3 µM; activation: at the top concentration
Summary of the method: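 DPX-2 cells (HepG2 co-transfected with a PXR response element and a CYP3A4-promoter luciferase construct) were seeded at 2,000 per well, rested 5 hr at 37C, then exposed to DMSO-dissolved compounds for 24 hr. Activation was read as luciferase luminescence.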
% is set by controls: 0 for no effect and ±100 for the full control effect.

Row | SMILES | activation | Potency
1 | CN(C)CCc1c[nH]c2ccc(Cn3cncn3)cc12 | -6.55% (inactive) | 
2 | CC(=O)OCC1=C(C(=O)O)N2C(=O)[C@@H](NC(=O)Cc3ccccc3)[C@H]2SC1 | 1.83% (inactive) | 
3 | O=C(O)COc1ccc(C(=O)c2cccs2)c(Cl)c1Cl |  | inactive
4 | NC(=O)[C@@H]1C[C@]2(NC(=O)NC2=O)c2cc(F)ccc2O1 | -12% (inactive) | 
